# Test results taken from article PMC11062922 (Nature Chemical Biology, 2023).
# Where two headings read alike, the source gives them in different places.
# Experiments:
# Set-up in all cases: species or system human, MV4-11 + K-562 + COLO205 + SK-N-BE2 + OVCAR-8
# ABL2 = conditions: read-out: apparent Kd, n = 1
# BCR = conditions: read-out: apparent Kd, n = 1
# EPHB2 = conditions: read-out: apparent Kd, n = 1
# EPHB4 = conditions: read-out: apparent Kd, n = 1
# HCK = conditions: read-out: apparent Kd, compound concentrations: 100 nM and 1000 nM (sheet 'Samples'), n = 1
# TNK1 = conditions: read-out: apparent Kd, n = 1
# CSNK1E = conditions: read-out: apparent Kd, compound concentrations: 100 nM and 1000 nM (sheet 'Samples'), n = 1
# ICK = conditions: read-out: apparent Kd, n = 1
# PIK3CG = conditions: read-out: apparent Kd, compound concentrations: 100 nM and 1000 nM (sheet 'Samples'), n = 1
# ACAD11 = conditions: read-out: apparent Kd, n = 1
# CDK5 = conditions: read-out: apparent Kd, compound concentrations: 100 nM and 1000 nM (sheet 'Samples'), n = 1
# JAK2 = conditions: read-out: apparent Kd, n = 1
# MAP4K1 = conditions: read-out: apparent Kd, n = 1
# ROCK1 = conditions: read-out: apparent Kd, compound concentrations: 100 nM and 1000 nM (sheet 'Samples'), n = 1
# MAP3K11 = conditions: read-out: apparent Kd, n = 1
# TGFBR2 = conditions: read-out: apparent Kd, n = 1
# PRKX = conditions: read-out: apparent Kd, compound concentrations: 100 nM and 1000 nM (sheet 'Samples'), n = 1
# JAK1 = conditions: read-out: apparent Kd; compound concentrations: 100 nM and 1000 nM (sheet 'Samples'), CATDS: 1.5080552204992799E-2; n = 1
# BUB1 = conditions: read-out: apparent Kd; compound concentrations:100 nM and 1000 nM (sheet 'Samples'); n = 1
# [1] = compound concentrations:100 nM and 1000 nM (sheet 'Samples')
structure (smiles),measurement,setting,value
Cc1ccccc1-n1ncc(C(=O)c2ccccc2)c1N [RO1151248-000],potency estimated from few doses,"ABL2; compound concentrations: 100 nM and 1000 nM (sheet 'Samples'), CATDS: 2.8713823072650399E-2",630 nM
same,potency estimated from few doses,"BCR; compound concentrations: 100 nM and 1000 nM (sheet 'Samples'), CATDS: 2.0148747001584599E-2",1380 nM
same,potency estimated from few doses,"EPHB2; compound concentrations: 100 nM and 1000 nM (sheet 'Samples'), CATDS: 2.84737750154796E-2",640 nM
same,potency estimated from few doses,"EPHB4; compound concentrations: 100 nM and 1000 nM (sheet 'Samples'), CATDS: 3.0398268163298901E-2",567 nM
same,potency estimated from few doses,HCK; CATDS: 1.9651331650111199E-2,1480 nM
same,potency estimated from few doses,"TNK1; compound concentrations: 100 nM and 1000 nM (sheet 'Samples'), CATDS: 3.5283149780083803E-2",439 nM
CCN(CC)Cc1ccc(Nc2nccc(-c3cnn4ncccc34)n2)cc1 [GW780056X],potency estimated from few doses,CSNK1E; CATDS: 7.3916034222461E-2,72.1 nM
same,potency estimated from few doses,"ICK; compound concentrations: 100 nM and 1000 nM (sheet 'Samples'), CATDS: 2.9886591978346599E-2",433 nM
CCn1c(-c2cccnc2O)nc2cnccc21 [SB-736715],potency estimated from few doses,HCK; CATDS: 1.6731376225889199E-2,1040 nM
same,potency estimated from few doses,PIK3CG; CATDS: 9.1944344631326697E-2,91.6 nM
O=C(O)C(F)(F)F.O=c1[nH]ccc2nc(N[C@@H]3CCNC3)nc(Nc3ccc4c(c3)S(=O)(=O)CC4)c12 [GSK2181306A],potency estimated from few doses,"ACAD11; compound concentrations: 100 nM and 1000 nM (sheet 'Samples'), CATDS: 2.2275059319964801E-2",145 nM
same,potency estimated from few doses,CDK5; CATDS: 1.15516504850929E-2,571 nM
same,potency estimated from few doses,"JAK2; compound concentrations: 100 nM and 1000 nM (sheet 'Samples'), CATDS: 1.0295673104193499E-2",781 nM
same,potency estimated from few doses,"MAP4K1; compound concentrations: 100 nM and 1000 nM (sheet 'Samples'), CATDS: 1.18408436386705E-2",536 nM
same,potency estimated from few doses,PIK3CG; CATDS: 1.1005849922452E-2,648 nM
same,potency estimated from few doses,ROCK1; CATDS: 8.6334191105918393E-3,1410 nM
COc1cc(Nc2nccc(-c3cnn4ncccc34)n2)cc(OC)c1 [GW801372X],potency estimated from few doses,"ICK; compound concentrations: 100 nM and 1000 nM (sheet 'Samples'), CATDS: 7.2296176142385704E-2",49.6 nM
same,potency estimated from few doses,"MAP3K11; compound concentrations: 100 nM and 1000 nM (sheet 'Samples'), CATDS: 1.8293530288082401E-2",1660 nM
CN(C)CC(O)COc1ccc(Nc2nccc(-c3cnn4nc(N5CCOCC5)ccc34)n2)cc1 (stereo not shown) [GW767488X],potency estimated from few doses,ICK; [1],1720 nM
same,potency estimated from few doses,TGFBR2; [1],215 nM
Cc1cc(-c2ccnc(Nc3cccc(C#N)c3)n2)cc(C)c1O [GSK1440913A],potency estimated from few doses,"ACAD11; compound concentrations: 100 nM and 1000 nM (sheet 'Samples'), CATDS: 0.11808512095338899",425 nM
O=C(O)C(F)(F)F.O=C(O)C(F)(F)F.O=c1[nH]ccc2nc(N[C@@H]3CCCNC3)nc(Nc3ccc(S(=O)(=O)N4CCOCC4)cc3)c12.O=c1[nH]ccc2nc(N[C@@H]3CCCNC3)nc(Nc3ccc(S(=O)(=O)N4CCOCC4)cc3)c12 [GSK2177277A],potency estimated from few doses,CDK5; CATDS: 6.6467271298615597E-3,1280 nM
same,potency estimated from few doses,CSNK1E; CATDS: 1.0000373505011199E-2,274 nM
same,potency estimated from few doses,HCK; CATDS: 6.5481840851314196E-3,1390 nM
same,potency estimated from few doses,"JAK2; compound concentrations: 100 nM and 1000 nM (sheet 'Samples'), CATDS: 4.8200913683498499E-2",12.1 nM
same,potency estimated from few doses,"MAP3K11; compound concentrations: 100 nM and 1000 nM (sheet 'Samples'), CATDS: 9.6570166700827697E-3",305 nM
same,potency estimated from few doses,"MAP4K1; compound concentrations: 100 nM and 1000 nM (sheet 'Samples'), CATDS: 2.52445457055663E-2",34.1 nM
same,potency estimated from few doses,PIK3CG; CATDS: 7.6571772064284397E-3,679 nM
same,potency estimated from few doses,PRKX; CATDS: 7.1625839917235003E-3,897 nM
same,potency estimated from few doses,ROCK1; CATDS: 7.59809178232565E-3,700 nM
c1ccc(-c2n[nH]cc2Nc2ccnc3ccccc23)nc1 [GW694077X],potency estimated from few doses,"ACAD11; compound concentrations: 100 nM and 1000 nM (sheet 'Samples'), CATDS: 2.4414312635225699E-2",1600 nM
same,potency estimated from few doses,CSNK1E; CATDS: 2.3726321551731398E-2,1790 nM
same,potency estimated from few doses,ROCK1; CATDS: 2.4219369604879502E-2,1650 nM
same,potency estimated from few doses,"TGFBR2; compound concentrations: 100 nM and 1000 nM (sheet 'Samples'), CATDS: 2.8342721884761699E-2",940 nM
CC(=O)N[C@@H](Cc1ccc(OP(=O)(O)O)cc1)C(=O)N[C@H]1CCC(=O)N2CCC[C@@H](C(=O)NCc3ccc(Cl)cc3)N2C1=O [RO0325308-000],potency estimated from few doses,ABL2; [1],60.3 nM
same,potency estimated from few doses,BCR; [1],604 nM
same,potency estimated from few doses,EPHB2; [1],56.3 nM
same,potency estimated from few doses,EPHB4; [1],59.9 nM
same,potency estimated from few doses,TNK1; [1],468 nM
COc1cc[nH]c1/C=C1\C(=O)Nc2ccc(F)c(C#CC3(O)CCNCC3)c21.Cl [RO0282986-001],potency estimated from few doses,"ICK; compound concentrations: 100 nM and 1000 nM (sheet 'Samples'), CATDS: 1.28060195349982E-2",593 nM
same,potency estimated from few doses,JAK1,391 nM
same,potency estimated from few doses,"MAP4K1; compound concentrations: 100 nM and 1000 nM (sheet 'Samples'), CATDS: 1.0790478017061501E-2",1000 nM
CN(C)CCNC(=O)Nc1ccc(N(C)c2ccnc(Nc3ccc(CS(C)(=O)=O)cc3)n2)cc1.Cl [GW830900A],potency estimated from few doses,JAK2; [1],1050 nM
same,potency estimated from few doses,TGFBR2; [1],1550 nM
COc1ccc(Nc2nccc(-c3ccc(NC(=O)c4cc5cc(F)ccc5[nH]4)cc3)n2)cc1 [GSK1229496A],potency estimated from few doses,"JAK2; compound concentrations: 100 nM and 1000 nM (sheet 'Samples'), CATDS: 0.41035402481259398",584 nM
CS(=O)(=O)Nc1ccc(-c2ccnc3[nH]ccc23)cc1 [GSK993273A],potency estimated from few doses,ACAD11; [1],1040 nM
c1cnn2ncc(-c3ccnc(Nc4ccc5c(c4)OCCO5)n3)c2c1 [GW806290X],potency estimated from few doses,CSNK1E; CATDS: 2.4076386460309102E-2,1050 nM
same,potency estimated from few doses,"ICK; compound concentrations: 100 nM and 1000 nM (sheet 'Samples'), CATDS: 0.106713874587666",50.6 nM
same,potency estimated from few doses,"TGFBR2; compound concentrations: 100 nM and 1000 nM (sheet 'Samples'), CATDS: 6.1295123324086299E-2",123 nM
CC(C)Oc1ccc2c(-c3ccnc(Nc4ccc(N5CCN(C)CC5)cc4)n3)cnn2n1 [GW696155X],potency estimated from few doses,BUB1,853 nM
NCC(NC(=O)c1cc(-c2cn[nH]c2)c(-c2ccnc3[nH]ccc23)s1)c1ccccc1.NCC(NC(=O)c1cc(-c2cn[nH]c2)c(-c2ccnc3[nH]ccc23)s1)c1ccccc1.O=C(O)C(F)(F)F.O=C(O)C(F)(F)F (stereo not shown) [GSK1325775A],potency estimated from few doses,PRKX; CATDS: 4.4311971030028298E-2,641 nM
same,potency estimated from few doses,ROCK1; CATDS: 0.15957099257621499,52.4 nM
Nc1nc(Nc2ccccc2)cc(-c2ccc3c(N)n[nH]c3c2)n1 [GSK2225749A],potency estimated from few doses,BUB1,1900 nM
Cc1n[nH]c2cc(Nc3ccnc(Nc4cccc(CN5CCOCC5)c4)n3)ccc12 [GW682569X],potency estimated from few doses,"TGFBR2; compound concentrations: 100 nM and 1000 nM (sheet 'Samples'), CATDS: 0.113560287008428",891 nM
O=C(O)C(F)(F)F.O=c1[nH]ccc2nc(N[C@@H]3CCNC3)nc(Nc3cc(Cl)cc(Cl)c3)c12 [GSK2188764A],potency estimated from few doses,MAP3K11; [1],813 nM
same,potency estimated from few doses,MAP4K1; [1],1030 nM
O=C1N=C(NCc2cccs2)O/C1=C\c1ccc2ncccc2c1 [RO4624208-000],potency estimated from few doses,PIK3CG; CATDS: 5.5474832594148302E-2,936 nM
same,potency estimated from few doses,PRKX; CATDS: 5.4979506066670798E-2,966 nM
